According to PubChem BioAssay:
The source made the active and inactive calls.

Tests used:
[1] = system: PRMT1 (protein arginine N-methyltransferase 1); test: small molecules binding arginine methyltransferase PRMT1 – biochemical, small-molecule microarray, 635 nm fluorescence, primary screen (AID 1088); settings: higher = more signal;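 further: binding of Prmt1 protein to compounds spotted on small-molecule microarray slides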
[2] = growth effects on S. cerevisiae YJM789 – YJM789 clinical isolate, OD600, 24 h, basal, primary screen (AID 1089); settings: higher = more signal, called active from +8 up or from −8 down;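 further: growth of clinical yeast isolate S. cerevisiae YJM 789 seeded 1000 cells per well; test concentration not given here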
[3] = S. pombe growth modifiers, basal conditions – strain 972, OD600, 24 h, no modulator, primary screen (AID 1090);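 further: basal condition with compound alone and no growth modifier present; test concentration not given here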; settings: S. pombe 972 growth, higher = more signal, called active from +8 up or from −8 down
[4] = budding yeast growth modifiers under rapamycin – strain BY4716, OD600, 96 h, primary screen (AID 1091); further: test concentration not given here; settings: S. cerevisiae BY4716 + rapamycin, higher = more signal, called active from +8 up or from −8 down
[5] = target: Torsin-1A-interacting protein 2 (Homo sapiens) (UniProt Q8NFQ8); test: small molecules binding lysate-expressed LULL1 – cell lysate, human LULL1 lysate, 635/667 nm fluorescence, primary screen (AID 1092); settings: small-molecule microarray, hLULL1 lysate binding, 635 nm fluorescence; higher = more signal;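 further: probe is lysate of COS7 cells overexpressing human LULL1; score merges per-feature 667 nm fluorescence with signal-to-noise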
[6] = optical density change of DRC41 E. coli – strain DRC41, OD650, 24 h, E. coli filamentation project, primary screen (AID 1093);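 further: MC1000 strain lacking acrAB efflux and sulA so SOS filamentation is blocked; test concentration not given here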; settings: E. coli DRC41 growth, higher = more signal, called active from +8 up or from −8 down
[7] = probe aLefty2 binding to arrayed compounds – biochemical, biotinylated probe, 635/667 nm fluorescence, primary screen (AID 1094); settings: small-molecule microarray, higher = more signal;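 further: score merges spot fluorescence near 667 nm with spot signal-to-noise ratio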
[8] = system: Noggin (protein binding on small-molecule microarray); test: small molecules binding Noggin protein – biochemical, 635/667 nm fluorescence, primary screen (AID 1095); settings: 635 nm fluorescence, higher = more signal;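 further: score merges 667 nm feature fluorescence with signal to noise over triplicate slides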
[9] = target: Neurogenic locus notch homolog protein 3 (Homo sapiens) (UniProt Q9UM47); test: small molecules binding NOTCH3 protein – biochemical, 635/667 nm fluorescence, primary screen (AID 1096); settings: small-molecule microarray, 635 nm fluorescence, higher = more signal
[10] = probe aEGFR binding to arrayed compounds – biochemical, biotinylated probe, 635/667 nm fluorescence, primary screen (AID 1097); settings: small-molecule microarray, higher = more signal;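 further: probe is a biotinylated anti-EGFR antibody binding compounds printed on slides; score combines fluorescence near 667 nm and signal to noise of each spot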
[11] = system: Plasmodium falciparum Sir2 (PF13_0152, Sir2A); test: Plasmodium falciparum Sir2A binding compounds – biochemical, small-molecule microarray, 635 nm fluorescence, primary screen (AID 1098); settings: fluorescence 635 nm, higher = more signal;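 further: score merges spot fluorescence intensity with its signal-to-noise ratio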
[12] = probe aDKK1 binding to arrayed compounds – biochemical, biotinylated probe, 635/667 nm fluorescence, primary screen (AID 1099); settings: small-molecule microarray, higher = more signal;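 further: score merges 667nm spot fluorescence with signal to noise across triplicate slides; reference of the scale not given here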
[13] = probe aCHRDL2 binding to arrayed compounds – biochemical, biotinylated probe, 635/667 nm fluorescence, primary screen (AID 1100); settings: small-molecule microarray, higher = more signal
[14] = change in splice reporter luminescence, either direction, cell-based, HEK293, spliceosome inhibition project, primary screen (AID 1101); settings: HEK293 splicing luciferase reporter, 24 h, higher = more signal, called active from +8 up or from −8 down;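 further: HEK293 cells carrying a splicing-competent luciferase reporter gene; test concentration not given here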
[15] = target: Fibroblast growth factor 10 (Homo sapiens) (UniProt O15520); test: compounds binding fibroblast growth factor 10 – biochemical, small-molecule microarray, 635 nm fluorescence, primary screen (AID 1102); settings: FGF10 binding, fluorescence 635 nm, higher = more signal
[16] = system: glycogen synthase kinase-3 (GSK3A per assay name; protocol says GSK3B); test: compounds binding glycogen synthase kinase-3 – biochemical, small-molecule microarray, 635 nm fluorescence, GSK3A, primary screen (AID 1103); settings: fluorescence 635 nm, higher = more signal; further: the record names both GSK3A and GSK3B
[17] = target: Epidermal growth factor receptor (Homo sapiens) (UniProt P00533); test: compounds binding epidermal growth factor receptor – biochemical, small-molecule microarray, 635 nm fluorescence, primary screen (AID 1104); settings: EGFR binding, higher = more signal;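 further: score merges 667 nm emission intensity with spot signal to noise over triplicate slides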
[18] = target: Follistatin-related protein 3 (Homo sapiens) (UniProt O95633); test: compounds binding follistatin-related protein 3 – biochemical, small-molecule microarray, 635 nm fluorescence, primary screen (AID 1105); settings: FSTL3 binding, higher = more signal;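 further: score merges emission near 667 nm and signal to noise per printed spot across three slides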
[19] = target: Dickkopf-related protein 1 (Homo sapiens) (UniProt O94907); test: small molecules binding DKK1 protein – biochemical, small-molecule microarray, 635 nm fluorescence scan, primary screen (AID 1106); settings: higher = more signal;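 further: score merges emission near 667 nm with signal to noise over three replicate slides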
[20] = system: Inhibin beta A chain (activin A); test: small molecules binding activin A – biochemical, small-molecule microarray, 635 nm fluorescence scan, primary screen (AID 1107); settings: INHBA, higher = more signal;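 further: mouse activin A protein probed at 4.33 µg/mL on printed slides; score merges bound-protein fluorescence near 667 nm with spot signal-to-noise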

Chain of Fibroblast growth factor 10 (Homo sapiens) (O15520 whole entry, looked up): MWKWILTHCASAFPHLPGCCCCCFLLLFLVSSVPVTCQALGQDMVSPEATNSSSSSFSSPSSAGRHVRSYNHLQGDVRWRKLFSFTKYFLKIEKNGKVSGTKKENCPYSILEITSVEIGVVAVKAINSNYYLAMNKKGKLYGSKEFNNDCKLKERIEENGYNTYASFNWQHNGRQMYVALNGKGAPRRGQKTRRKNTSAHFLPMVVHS
Chain of Neurogenic locus notch homolog protein 3 (Homo sapiens) (Q9UM47 whole entry, looked up): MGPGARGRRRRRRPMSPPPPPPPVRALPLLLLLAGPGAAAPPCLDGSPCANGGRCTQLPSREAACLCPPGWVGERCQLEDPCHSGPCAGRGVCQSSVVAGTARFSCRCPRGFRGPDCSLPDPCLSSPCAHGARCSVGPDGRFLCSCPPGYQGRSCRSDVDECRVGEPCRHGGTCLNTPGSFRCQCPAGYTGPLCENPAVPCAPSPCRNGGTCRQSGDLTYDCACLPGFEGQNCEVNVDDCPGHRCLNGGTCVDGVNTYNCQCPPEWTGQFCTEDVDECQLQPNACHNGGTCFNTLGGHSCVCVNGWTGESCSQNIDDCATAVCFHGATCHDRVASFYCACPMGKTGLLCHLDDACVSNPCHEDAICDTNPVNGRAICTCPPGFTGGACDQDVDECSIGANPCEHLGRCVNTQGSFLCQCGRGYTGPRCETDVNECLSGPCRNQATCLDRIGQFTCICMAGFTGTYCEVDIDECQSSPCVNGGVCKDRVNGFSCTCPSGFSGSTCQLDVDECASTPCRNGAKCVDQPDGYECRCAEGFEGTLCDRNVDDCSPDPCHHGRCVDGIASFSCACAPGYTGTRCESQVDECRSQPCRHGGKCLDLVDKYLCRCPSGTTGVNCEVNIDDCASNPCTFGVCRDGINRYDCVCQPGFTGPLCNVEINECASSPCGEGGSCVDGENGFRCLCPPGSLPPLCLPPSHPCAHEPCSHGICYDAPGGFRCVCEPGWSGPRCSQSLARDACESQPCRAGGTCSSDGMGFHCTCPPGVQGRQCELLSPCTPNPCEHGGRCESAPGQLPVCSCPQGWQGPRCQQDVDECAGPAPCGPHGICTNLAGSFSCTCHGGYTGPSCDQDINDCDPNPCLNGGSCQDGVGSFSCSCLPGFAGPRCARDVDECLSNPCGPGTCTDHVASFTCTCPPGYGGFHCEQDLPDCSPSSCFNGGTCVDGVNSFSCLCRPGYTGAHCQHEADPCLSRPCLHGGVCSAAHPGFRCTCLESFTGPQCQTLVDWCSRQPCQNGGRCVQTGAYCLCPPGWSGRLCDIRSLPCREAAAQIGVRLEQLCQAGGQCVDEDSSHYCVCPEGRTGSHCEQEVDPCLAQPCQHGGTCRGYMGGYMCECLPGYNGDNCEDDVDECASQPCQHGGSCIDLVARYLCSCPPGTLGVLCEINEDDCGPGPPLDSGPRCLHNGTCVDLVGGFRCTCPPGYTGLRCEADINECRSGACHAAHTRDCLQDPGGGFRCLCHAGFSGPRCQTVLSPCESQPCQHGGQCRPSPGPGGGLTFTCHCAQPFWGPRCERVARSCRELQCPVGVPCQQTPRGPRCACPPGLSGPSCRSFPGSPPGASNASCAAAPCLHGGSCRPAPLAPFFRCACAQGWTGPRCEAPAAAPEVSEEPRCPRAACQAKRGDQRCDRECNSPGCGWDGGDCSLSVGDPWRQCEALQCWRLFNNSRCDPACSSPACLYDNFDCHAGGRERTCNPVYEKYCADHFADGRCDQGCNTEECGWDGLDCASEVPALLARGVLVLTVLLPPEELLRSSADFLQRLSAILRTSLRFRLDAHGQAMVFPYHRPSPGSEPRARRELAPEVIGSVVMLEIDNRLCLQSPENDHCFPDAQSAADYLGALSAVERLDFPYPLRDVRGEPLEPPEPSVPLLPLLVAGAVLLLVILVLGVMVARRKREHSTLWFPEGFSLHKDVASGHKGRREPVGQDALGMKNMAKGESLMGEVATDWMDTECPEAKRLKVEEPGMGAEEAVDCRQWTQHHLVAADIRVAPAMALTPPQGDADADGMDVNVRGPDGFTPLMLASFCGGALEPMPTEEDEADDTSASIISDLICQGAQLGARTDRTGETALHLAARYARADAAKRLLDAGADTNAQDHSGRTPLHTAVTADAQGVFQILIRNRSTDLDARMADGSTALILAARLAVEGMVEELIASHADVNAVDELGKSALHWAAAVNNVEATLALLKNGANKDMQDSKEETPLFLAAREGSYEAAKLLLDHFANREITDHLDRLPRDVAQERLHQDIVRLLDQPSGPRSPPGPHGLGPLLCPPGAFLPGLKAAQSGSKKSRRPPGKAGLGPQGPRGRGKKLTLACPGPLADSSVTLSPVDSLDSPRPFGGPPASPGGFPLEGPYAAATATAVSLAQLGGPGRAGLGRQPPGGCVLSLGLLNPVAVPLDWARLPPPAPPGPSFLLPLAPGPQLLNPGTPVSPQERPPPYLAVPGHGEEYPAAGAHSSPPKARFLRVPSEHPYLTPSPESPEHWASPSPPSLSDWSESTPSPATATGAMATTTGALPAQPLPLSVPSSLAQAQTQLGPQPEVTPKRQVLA
Chain of Dickkopf-related protein 1 (Homo sapiens) (O94907 whole entry, looked up): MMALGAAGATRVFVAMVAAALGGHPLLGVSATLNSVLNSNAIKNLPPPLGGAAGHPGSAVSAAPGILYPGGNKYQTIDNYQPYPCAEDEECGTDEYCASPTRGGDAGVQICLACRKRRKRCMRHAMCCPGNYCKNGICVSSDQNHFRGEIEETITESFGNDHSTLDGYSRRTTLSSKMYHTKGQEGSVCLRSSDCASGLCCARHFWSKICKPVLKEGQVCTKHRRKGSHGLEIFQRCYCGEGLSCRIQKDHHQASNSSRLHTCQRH
Chain of Follistatin-related protein 3 (Homo sapiens) (O95633 whole entry, looked up): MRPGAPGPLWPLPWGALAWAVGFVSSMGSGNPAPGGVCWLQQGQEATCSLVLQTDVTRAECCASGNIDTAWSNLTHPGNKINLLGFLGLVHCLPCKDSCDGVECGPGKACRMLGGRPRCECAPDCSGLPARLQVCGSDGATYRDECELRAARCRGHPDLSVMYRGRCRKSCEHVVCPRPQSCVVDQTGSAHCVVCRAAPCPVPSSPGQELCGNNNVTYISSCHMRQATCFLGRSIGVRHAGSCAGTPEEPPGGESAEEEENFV
Chain of Torsin-1A-interacting protein 2 (Homo sapiens) (Q8NFQ8 whole entry, looked up): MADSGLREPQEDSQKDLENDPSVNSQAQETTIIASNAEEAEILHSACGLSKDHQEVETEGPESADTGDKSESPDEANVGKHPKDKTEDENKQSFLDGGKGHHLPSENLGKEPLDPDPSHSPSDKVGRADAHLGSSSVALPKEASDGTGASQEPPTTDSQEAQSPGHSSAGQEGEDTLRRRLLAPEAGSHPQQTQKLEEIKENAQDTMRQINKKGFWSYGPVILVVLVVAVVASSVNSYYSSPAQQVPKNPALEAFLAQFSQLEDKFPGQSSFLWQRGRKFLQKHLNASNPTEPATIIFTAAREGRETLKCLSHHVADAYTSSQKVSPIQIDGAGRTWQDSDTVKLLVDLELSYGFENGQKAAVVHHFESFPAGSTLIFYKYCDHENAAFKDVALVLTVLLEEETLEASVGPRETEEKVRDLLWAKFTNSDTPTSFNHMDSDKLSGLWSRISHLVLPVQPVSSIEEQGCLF
Chain of Epidermal growth factor receptor (Homo sapiens) (P00533 whole entry, looked up): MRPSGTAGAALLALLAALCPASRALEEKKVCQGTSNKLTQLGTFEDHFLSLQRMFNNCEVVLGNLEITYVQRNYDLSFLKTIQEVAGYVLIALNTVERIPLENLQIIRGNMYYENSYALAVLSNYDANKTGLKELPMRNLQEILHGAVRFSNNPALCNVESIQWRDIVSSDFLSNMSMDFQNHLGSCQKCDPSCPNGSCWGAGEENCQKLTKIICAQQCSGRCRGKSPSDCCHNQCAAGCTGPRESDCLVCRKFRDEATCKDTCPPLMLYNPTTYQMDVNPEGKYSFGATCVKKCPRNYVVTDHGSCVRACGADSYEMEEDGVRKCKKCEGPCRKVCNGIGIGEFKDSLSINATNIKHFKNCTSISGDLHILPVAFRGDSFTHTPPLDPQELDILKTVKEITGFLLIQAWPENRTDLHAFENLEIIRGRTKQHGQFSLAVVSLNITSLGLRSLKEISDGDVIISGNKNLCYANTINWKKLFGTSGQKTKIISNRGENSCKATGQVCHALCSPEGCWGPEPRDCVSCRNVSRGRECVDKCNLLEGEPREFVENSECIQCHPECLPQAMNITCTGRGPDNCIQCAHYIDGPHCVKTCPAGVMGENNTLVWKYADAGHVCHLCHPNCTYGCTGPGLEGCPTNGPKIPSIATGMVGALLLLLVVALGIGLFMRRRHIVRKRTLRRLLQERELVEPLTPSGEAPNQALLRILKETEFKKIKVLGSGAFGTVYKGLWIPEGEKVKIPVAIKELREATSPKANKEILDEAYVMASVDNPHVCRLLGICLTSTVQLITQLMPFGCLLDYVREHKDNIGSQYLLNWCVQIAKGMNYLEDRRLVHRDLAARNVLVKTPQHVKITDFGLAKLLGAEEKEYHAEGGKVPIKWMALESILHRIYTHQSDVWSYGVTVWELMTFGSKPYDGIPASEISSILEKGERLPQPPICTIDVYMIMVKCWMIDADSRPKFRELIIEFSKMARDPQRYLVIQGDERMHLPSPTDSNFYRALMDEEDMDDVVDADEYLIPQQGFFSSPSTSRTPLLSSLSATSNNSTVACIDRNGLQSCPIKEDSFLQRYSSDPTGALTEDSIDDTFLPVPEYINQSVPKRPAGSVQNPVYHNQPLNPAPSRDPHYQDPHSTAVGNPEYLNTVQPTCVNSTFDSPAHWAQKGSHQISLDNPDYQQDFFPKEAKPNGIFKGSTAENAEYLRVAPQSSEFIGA

| SMILES | composite z-score [1] | z-score [2] | z-score [3] | z-score [4] | composite z-score [5] | z-score [6] | composite z-score [7] | composite z-score [8] | composite z-score [9] | composite z-score [10] | composite z-score [11] | composite z-score [12] | composite z-score [13] | z-score [14] | composite z-score [15] | composite z-score [16] | composite z-score [17] | composite z-score [18] | composite z-score [19] | composite z-score [20] |
| --- | --- | --- | --- | --- | --- | --- | --- | --- | --- | --- | --- | --- | --- | --- | --- | --- | --- | --- | --- | --- |
| C=C1C(=O)C=C2CN(C(=O)c3ccccc3)[C@@](Cc3ccc(F)cc3)(C(=O)OC)[C@@H]12 | 0.356 | -23.7 (active) | -15.9 (active) | -2.6 (inactive) | 3.47 | -0.57 (inactive) | 0.513 | 0.0319 | 1.05 | 0.0071 | 0.641 | 1.16 | 1.21 | -0.756 (inactive) | 0.941 | 1.2 | -0.0735 | 1.06 | -0.519 | 1.05 |
| CO[C@H]1O[C@H](CO)[C@@H](OC(=O)Nc2cccc(F)c2)[C@H](OC(=O)Nc2ccc3c(c2)OCO3)[C@@H]1OC(=O)Nc1ccc2c(c1)OCO2 | 1.53 | 1.79 (inactive) | 1.24 (inactive) | 7.48 (inactive) | 3.48 | -0.0741 (inactive) | 0.126 | 0.691 | 1.08 | -0.039 | 1.13 | 0.359 | 0.558 | -1.13 (inactive) | 1 | 1.2 | 0.0595 | 1.37 | 0.229 | 0.663 |
| C=C(C(=O)CC[C@@H](OC(=O)c1cccnc1)c1cccc(OCCO)c1)C(C)C | 0.271 | -1.11 (inactive) | -0.0738 (inactive) | 1.04 (inactive) | -0.826 | 1.12 (inactive) | -0.0962 | 0.597 | 0.144 | 0.0391 | 1.32 | 0.28 | 0.0064 | 3.07 (inactive) | 0.959 | -0.521 | 0.111 | 0.343 | 0.109 | 0.867 |
| C=C[C@@H](CO)NS(=O)(=O)c1ccc(Br)cc1 | -0.635 | -3.08 (inactive) | -3.63 (inactive) | -1.27 (inactive) | -0.361 | 3.54 (inactive) | -0.24 | -0.275 | -1.85 | -0.164 | -1.62 | -0.267 | -0.0866 | -0.774 (inactive) | -0.398 | -0.986 | -0.288 | -0.459 | -0.0213 | 0.733 |
| C=CC[C@H](OC(=O)Nc1ccc(SC)cc1)c1ccc(O)c(F)c1 | -0.487 | -22.7 (active) | -19.7 (active) | -1.19 (inactive) | 1.04 | 0.622 (inactive) | -0.106 | -0.176 | 0.223 | -0.14 | 0.983 | -0.172 | 0.277 | -0.354 (inactive) | -0.918 | -0.786 | -0.392 | -0.88 | -1.17 | 0.536 |
